# HEK293 tox: cytotoxicity counter-screen for GLP-1 receptor inverse agonists. HEK293 cAMP-luciferase reporter cells, luminescence, 24 h. Potency, µM (top dose mostly 38.3 µM), inactives show at the highest dose activity change, negative = inhibition, actives largely listed as inhibitors. AID 624418. 410,000 compounds, 0.13% hits;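 further: loss of luciferase light is scored as toxicity; on the % scale 0 is the no-effect control and ±100 the full control effect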
#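 Seeding density was 200 cells/uL; after overnight-length (12 h) culture, 23 nL compounds went on for 24 h at 37 °C. Readout used a luciferase detection reagent, luminescence taken after 12 min at room temperature.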
# GLP-1R inv ag: GLP-1 receptor (human) inverse agonism | P43220 | HEK293 GLP-1R CRE-luciferase, luminescence, 24 h; GLP-1R form is constitutively active | Potency, µM (series often up to 38.3 µM), for inactives: at the highest dose activity change, negative = inhibition, actives largely listed as inhibitors | 410,000 compounds, 1.6% hits | AID 624417; further: on the % scale 0 is the no-effect control and ±100 the full control effect; nearly all actives have a fitted effect of over 55% in size
# Target sequence (P43220 whole entry, looked up): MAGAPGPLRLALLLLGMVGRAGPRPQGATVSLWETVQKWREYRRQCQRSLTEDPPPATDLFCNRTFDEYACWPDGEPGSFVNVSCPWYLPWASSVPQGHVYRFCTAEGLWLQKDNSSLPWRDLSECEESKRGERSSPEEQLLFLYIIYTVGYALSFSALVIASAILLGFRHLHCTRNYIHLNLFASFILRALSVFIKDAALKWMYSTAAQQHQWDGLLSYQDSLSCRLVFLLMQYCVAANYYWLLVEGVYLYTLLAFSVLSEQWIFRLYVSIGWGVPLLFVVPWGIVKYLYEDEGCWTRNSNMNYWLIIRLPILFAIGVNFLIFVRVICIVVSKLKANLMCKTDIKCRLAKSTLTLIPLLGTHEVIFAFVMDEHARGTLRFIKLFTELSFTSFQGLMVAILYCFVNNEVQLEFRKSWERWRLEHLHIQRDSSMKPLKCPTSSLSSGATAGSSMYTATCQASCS
#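 Using stably transfected HEK293 (constitutively active GLP-1R, cAMP-luciferase reporter), compounds were incubated 24 hr and luciferase measured by luminescence.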
# GLP1R ag: activates the human GLP-1 receptor | 380,000 compounds, 0.007% hits | P43220 | HEK293 GLP-1R CRE-luciferase, luminescence, 4-6 h; cells express a hypersensitive GLP-1R form | Potency, µM (series often up to 45.6 µM), for inactives: top-dose activation, usual class: activators; further: % of control where 0% means no effect
# The depositor's hits bear a star; ? = inconclusive; . = not tested or not shown. An excerpt weighted towards active compounds, which were near 1.7% of everything screened. The call rests on the fitted dose curve; in most records, active means well fitted curve in the direction sought with a large enough effect; inconclusive means small, poorly fitted or top-dose-only effect, or another doubt; inactive means no such curve, though single readings can be large; an effect the other way counts as inactive or inconclusive. Potency means the concentration at half of the fitted maximal effect.
SMILES,HEK293 tox,GLP-1R inv ag,GLP1R ag
Cc1ccc(NC(=O)CCC(=O)c2ccc(Cl)s2)nc1,5.1%,-2.5%,-7.0%
CCN(CC)S(=O)(=O)c1ccc2c(c1)N(CC(=O)Nc1ccc(Cl)cc1)C(=O)C1CCCN21 (stereo not drawn),2.0%,-9.2%,.
CSc1ccc(CNC(=O)C2CCCN(S(=O)(=O)N(C)c3ccc(F)cc3)C2)cc1 (stereo not drawn),2.9%,?,.
CC(=O)n1cc(N(C(=O)CCl)c2ccc(Cl)cc2)c2ccccc21,?,11.2µM*,-8.4%
O=C(NC(c1ccc(F)cc1)c1ccc2ccccc2n1)C1CCN(Cc2ccc(Oc3ccccc3)cc2)CC1 (stereo not drawn),-27.8%,?,-1.3%
CN(C)c1ccc(C2CNC(c3ccc(Cl)c([N+](=O)[O-])c3)c3[nH]c4ccccc4c32)cc1 (stereo not drawn),14.7%,4.47µM*,-2.3%
CCCCNC(=O)c1cccc(S(=O)(=O)N2CC3(C)CC2CC(C)(C)C3)c1 (stereo not drawn),2.1%,10µM*,9.3%
CN(C)CCCN(C(=O)c1ccc(S(=O)(=O)N(C)Cc2ccccc2)cc1)c1nc2cc3c(cc2s1)OCO3,?,7.08µM*,0.0%
CCN(C(=O)CC(C)C)c1nnc(Cn2nnc3ccccc32)s1,2.4%,40.4%,10.8%
Cc1ccc([N+](=O)[O-])cc1N=C(c1cccc(Br)c1)N1CCOCC1,-4.6%,7.94µM*,5.5%
Cc1ccc(S(=O)(=O)c2cn(CC(=O)Nc3ccc4c(c3)OCO4)c3ccccc3c2=O)cc1C,3.6%,-23.3%,0.3%
Cc1oc(-c2ccc(Cl)cc2)nc1CS(=O)CC(=O)NCCCN1CC(C)CC(C)C1 (stereo not drawn),?,5.62µM*,8.4%
CN(C)c1cccc(C(=O)OCC(=O)Nc2ccccc2-c2ccccc2)c1,11.0%,2.7%,12.8%
O=C(NCC(O)c1ccc([N+](=O)[O-])cc1)C(c1ccccc1)c1ccccc1 (stereo not drawn),-6.7%,?,15.1%
Cc1ccc([C@H]2C[C@@H](O)[C@H](n3cc(-c4ccc(F)cc4)nn3)CN2Cc2cccs2)cc1,1.8%,?,-6.0%
CC1CC2(C)Oc3ccccc3CC2C(C)C1CNCCCN(C)C (stereo not drawn),?,0.891µM*,-7.9%
Cc1oc(-c2ccc(Cl)cc2)nc1CS(=O)CC(=O)NCCN1CCCCCC1 (stereo not drawn),-62.5%,?,-6.0%
COc1ccc(-n2cc(-c3ccc4c(c3)OCO4)n(CC(=O)Nc3cccc(C)c3)c2=O)cc1,-16.4%,?,.
CN(C)c1ccc(N=Nc2nccs2)cc1,11.2µM*,?,-2.1%
CCCCNCCOCCSc1ccc(Cl)cc1,-5.3%,-28.5%,-3.5%
Cc1cccc(Oc2nc(-c3ccccn3)nc3ccccc23)c1,?,1.26µM*,15.1%
CCOC(=O)c1c(NC(C)=O)c2c3c(sc2n1Cc1nc(-c2ccccc2OCC)oc1C)CCCC3,-2.9%,12.5%,.
CCOC(=O)c1c(CC(C)C)csc1NC(=O)c1ccccc1C(=O)O,-10.4%,11.2µM*,-2.0%
O=C(Nc1nnc(SCCC2OCCO2)s1)C1CC(=O)N(c2ccc(F)cc2)C1 (stereo not drawn),12.9%,-9.2%,-19.4%
COC(=O)c1[nH]c2ccc(Br)cc2c1NC(=O)CN1CCCc2ccccc21,-22.4%,10µM*,-11.5%
SMILES,HEK293 tox,GLP-1R inv ag,GLP1R ag
COc1ccc2cc(C(=O)C3CCCN(C(=O)/C=C/c4ccccn4)C3)ccc2c1 (stereo not drawn),6.9%,14.2%,23.9%
Cc1ccc(NC(=O)c2sc3nc(C)nc(N4CCN(c5ccccn5)CC4)c3c2C)c(C)c1,-25.3%,11.2µM*,-0.8%
CCN(CC)C(=O)c1ccc(/C=C/c2c[nH]c3ccccc23)[n+](C)c1,-20.3%,-1.0%,-5.2%
CCOC(=O)c1ccc(Nc2c(-c3ccc(N(C)C)cc3)nc3nc[nH]n23)cc1,0.0%,15.0%,.
CCOC(=O)c1c(C)n(C)c2ccc(OC)c([N+](=O)[O-])c12,-1.2%,6.5%,17.5%
CCOc1cccc(-c2nc3ccccc3c(=O)o2)c1,6.6%,7.0%,.
O=C(OCc1nnc(-c2ccccc2)o1)c1ccc(-n2cnnn2)cc1,-1.2%,-5.6%,13.6%
N#Cc1cccc(NCC(=O)Nc2ccc3c(c2)OCCO3)c1,-2.6%,-20.6%,-5.7%
CCN1CCSc2ccc(C(=O)NCc3ccccc3Br)cc21,7.1%,10µM*,1.5%
Cc1noc(C)c1CCC(=O)NC1CCCN(Cc2ccc(Cl)cc2)C1 (stereo not drawn),-1.9%,-4.9%,-6.0%
CCCc1cc(C(=O)NC2CCCCC2)no1,-1.8%,-7.8%,20.9%
NC(c1ccccc1)c1csc(Nc2ccccn2)n1 (stereo not drawn),1.6%,-13.4%,-0.1%

# Assay outcomes as filed in PubChem BioAssay.
